The text below walks through data of PubChem BioAssay (NCI).

This is part of a sample that, as a whole, favours compounds with a hit. Of some 83,000 tested, about 20% had one in any assay.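 Cell lines were cultured in 96-well plates, exposed to a single compound concentration, and assessed for percent growth 48 hours later.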 Unmarked numbers belong to inactive results. Activity calls are given as the source filed them. Rule for the calls: active = growth percent below 10; inactive = the rest.

This test relates to MCF7 breast. As to the kind of experiment: NCI-60 one-dose screen, 48 h (100 = growth as untreated, 0 = no growth, -100 = all killed). The conditions noted are these: 10 µM unless noted.
For `CC1(C)CC[C@]2(C(=O)N3CCOCC3)CC[C@]3(C)C(=CC[C@@H]4[C@@]5(C)C/C(=C/c6ccncc6)C(=O)C(C)(C)[C@@H]5CC[C@]43C)[C@@H]2C1`, the growth was 8.43% (active).
In the case of `O=C(Nc1cccnc1Nc1ccc(Cl)cc1)c1cn(Cc2ccc(F)cc2)nn1`, the growth is 92.8%.
On to `C=C1C(=O)O[C@H]2[C@H]1CC/C(CNC(=O)c1cc3ccccc3[nH]1)=C\CC[C@@]1(C)O[C@@H]21`, for which the growth was -56.7% (active).
As for `C=CCN=C(N)SCCCCCCSC(N)=NCC=C`, the growth was 90.9%.
For `CNC(=O)c1c(NC(=O)c2ccc(C(C)(C)C)cc2)sc2c(CN(C)C)c(O)ccc12`, the growth was -43.2% (active).
Regarding `COc1ccc(C/C(C)=C(\c2ccc(O)cc2)c2ccc(OCCN3CCCC3)cc2)cc1`, the growth was 63.3%.
Then `S=c1ssnc1-c1cccs1`, with 91.6%; and `COc1cc(/C=C/c2cc(/C=C/c3ccc(O)c(OC)c3)n(C(=O)Nc3ccc(F)cc3)n2)ccc1O`, with 9.49% (active); and `COc1cc2c3c(n(CCCCNCCCn4c5c(c6cc(OC)c(OC)cc6c4=O)C(=O)c4cc6c(cc4-5)OCO6)c(=O)c2cc1OC)-c1cc2c(cc1C3=O)OCO2`, with 93.6%.
The value for `COc1cc(-c2cc(-c3ccc(Nc4ncnc5cc(Cl)ccc45)cc3)nc(N3CCN(C)CC3)n2)cc(OC)c1OC` was 53.8%; that for `COc1cc(C(=O)/C=C/c2ccc(N3CCN(C)CC3)cc2)cc(OC)c1OC` was 96%.
`Cc1ccc2[nH]c(=O)c3c(c2c1)OC(N)=C(C#N)C31C(=O)c2cccc3cccc1c23` (stereo not given): the growth was 88.2%.
`Cn1c(=O)c2c(nc(NC3=NS(=O)(=O)c4ccccc43)n2Cc2ccccc2)n(C)c1=O`: the growth was 88.7%.
The value for `COc1ccc(C/C(C)=C(/c2ccc(OCCN3CCCCCC3)cc2)c2ccc(OC(=O)NCc3ccccc3)cc2)cc1` was 29.9%; that for `Cn1cc(-c2csc(-c3cn(C(=O)OC(C)(C)C)c4ccccc34)n2)c2ccnc(Cl)c21` was 33.3%.
For `CCN(C(=O)N1CCN(c2cc3c(cc2F)c(=O)c(C(=O)O)cn3C2CC2)CC1)c1nc(-c2ccc(C)cc2)cs1`, the growth is 6.09% (active).
`COC(=O)c1nc(-c2ccccc2)oc1S(=O)(=O)N1CCC(C(N)=O)CC1`: the growth was 32%.
For `CCCCSCC(=O)c1ccccc1`, the growth was 98.2%.
Then `Cc1ccc(Nc2nc(-c3ccc(F)cc3)c(C#N)c(=O)n2C)cc1`, with 56.1%; and `COc1cccc(OC)c1Oc1c(-c2nc3ccccc3s2)c(C)nn1-c1ccccc1`, with 82.1%; and `Cc1ccccc1CNc1c2ccccc2nc2ccccc12`, with 6.93% (active).
Then `COc1ccc2nc3ccccc3c(NCc3ccc(F)cc3)c2c1`, with -27.7% (active); and `O=C1NC(=O)c2c1c1c3ccccc3[nH]c1c1oc3cc(Br)ccc3c21`, with 36.2%.
As to `COc1ccc(-c2nnc(SCC(=O)Nc3ccc(/C(C)=N\O)cc3)n2-c2ccccc2)cc1OC`, the growth was 69.2%.
In the case of `CC1=CCC[C@@H]2C1(C)CC[C@H](C)[C@@]2(C)CC1=CC(=O)C(SC(C)(C)C)=CC1=O` (stereo not given in full), the growth is -61.1% (active).
Regarding `CCn1cc(CNc2ccc(C(=O)Nc3cc4cc(OC)c(OC)cc4c(C)n3)cc2)c(C)n1`, the growth was 30%.
Then `CCCCN1C(=O)/C(=c2\sc3n(c2=O)NC2C(N=3)N(CC)C(=O)N2CC)c2ccccc21` (stereo not given), with 25%; and `NC(=O)c1c(NC(=O)c2ccc(Cl)cc2)sc2c1CCC(=O)C2`, with 57.8%.
As for `CC1(C)CC[C@]2(C(=O)O)CC[C@]3(C)C(=CC[C@@H]4[C@@]5(C)C[C@@H](Cc6cn([C@@H]7O[C@H](CO)[C@@H](O)[C@H](O)[C@H]7O)nn6)[C@H](O)C(C)(C)[C@@H]5CC[C@]43C)[C@@H]2C1`, the growth was 91.4%.
In the case of `CCNCc1ccc(O)c2ncccc12`, the growth is 17.3%.
For the molecule `CC(C)c1ccc(C(=O)Nc2sc3cc(O)ccc3c2C#N)cc1`, the growth is 13.8%.
The value for `CCOC(=O)c1c(NC(=O)CSc2n[nH]c3nc4ccccc4n23)sc(CC)c1C` was 91.9%; that for `COc1cccc(/C=C/C(=O)c2cc3c(N)c(C(=O)Nc4cccc(Cl)c4C)sc3nc2C)c1` was 3.5% (active); that for `Cc1nn(-c2ccccc2)c(N2CCCCC2)c1/C=N/NC(=O)Cn1c(=O)sc2ccccc21` was 67.3%.
Regarding `COC(=O)Cc1nc(C#N)c(N(C)C)o1`, the growth is 94.9%.
